Bioassay records as filed in PubChem BioAssay.
This is a sample that favours compounds with a hit; in the whole collection about 7.3% have one here.
HCV inhibitor: qHTS Assay for Inhibitors of Hepatitis C Virus (HCV). Huh7.5.1 HCVcc-Cre infection, luciferase reporter, 44 h. Potency, µM (doses to about 41.8 µM), without a hit: at the highest dose activity change, negative = inhibition, most hits filed as inhibitors. hit rate 3.4% among 340,000. AID 651820, 2012; active = well fitted inhibition curve with a large enough effect; inconclusive = small, poorly fitted or top-dose-only effect, or another doubt; inactive = no such curve, though single readings can be large or run the other way; note: potency is the fitted concentration of half-maximal effect
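Luciferase read-out (15 sec integration) after a 15 min room-temperature substrate step quantifies HCVcc-Cre infection. Cells, 1,000 per well, had compound added 4 h post-plating, then virus at ~0.5 moi, and were cultured 44 h.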
VACV mCherry inh: qHTS for Stage-Specific Inhibitors of Vaccinia Orthopoxvirus: mCherry Reporter Primary qHTS. Vaccinia virus mCherry reporter infection, fluorescence. hit rate 0.63% among 310,000. Potency, µM (doses to about 36.5 µM), for the others: at the highest dose activity change, negative = inhibition, most hits filed as inhibitors; calls by dose curve; tested in A549 cells; note: potency is the fitted concentration of half-maximal effect; nearly all actives have a fitted effect of over 35% in size
HCMV inh: qHTS Assay for inhibitors of the human cytomegalovirus (HCMV) | hit rate 4.5% among 410,000 | activity change, negative = inhibition, % at 57.5 µM | HFF cells, HCMV-luciferase reporter, 72 h; active compounds read low | AID 1259415, 2018; in the data active = activity change below about -60%; inconclusive = no clear call, values can overlap the other calls; inactive = above about -39%
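Screen run at 2 compound doses on HFFs infected with reporter HCMV, MOI 1 PFU/cell. Luciferase activity from cell lysates at 72 h post infection gave inhibition relative to buffer-only and Salinomycin wells.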
VACV Venus inh: qHTS for Stage-Specific Inhibitors of Vaccinia Orthopoxvirus: Venus Reporter Primary qHTS. Vaccinia virus Venus reporter expression, fluorescence. Potency, µM (series often up to 36.5 µM), for the others: at the highest dose activity change, negative = inhibition, hits mostly inhibitors. hit rate 0.46% among 330,000. AID 720580, 2013; calls by dose curve; tested in A549 cells; note: potency is the fitted concentration of half-maximal effect; nearly all actives have a fitted effect of over 30% in size
FMDV antiviral: High Throughput Screening for Foot and Mouth Disease Virus Antivirals | Potency, µM (highest dose often 57.9 µM), without a hit: top-dose activity change, negative = inhibition, most hits filed as inhibitors | hit rate 1.2% among 410,000 | AID 1159524, 2015 | FMDV antiviral cell-based qHTS; calls by dose curve; tested in HEK293T cells; note: read-out not given here; potency is the fitted concentration of half-maximal effect; nearly all actives have a fitted effect of over 45% in size
Numbers without * were called inactive; i = inactive; ? = inconclusive; / = no result shown; ! = not confirmed by another sample; [ ] = another dose, or the depositor's remark. % is set by controls: 0 for no effect and ±100 for the full control effect.

SMILES | HCV inhibitor | VACV mCherry inh | HCMV inh | VACV Venus inh | FMDV antiviral
COc1cccc(Oc2cn[nH]c2-c2ccc(O)cc2O)c1 | ? | ? | -16 | -17% | /
Cc1ccc(CN(C(=O)c2ccc(OCC(C)C)cc2)c2ccccn2)o1 | / | i | 82 | -11% | 76%
Cc1cc(Oc2nc3ccccn3c(=O)c2/C=C(\C#N)C(=O)NC2CCS(=O)(=O)C2)ccc1Cl (stereo not drawn) | ? | -2% | -66* | -11% | ?
CN(C)CCOc1ncnc2c1oc1ccccc12 | 14% | / | 18 | / | -7%
CN(C)c1cc[n+](CC(=O)c2ccc(Br)cc2)cc1 | -10% | i | -74* | -7% | ?
CN(CCCNC(=O)c1cn(C)c2ccc(S(=O)(=O)N(C)C)cc2c1=O)c1ccccc1 | 0% | -10% | -64* | -6% | -16%
COCCNC(=O)C(c1ccc(C)o1)N(C(=O)c1snc(C(N)=O)c1N)c1ccc(C)c(C)c1 (stereo not drawn) | -23% | i | -65* | -5% | 6%
COc1ccc2cc3cc(C(=O)NC4CC4)sc3nc2c1 | 11% | / | 62 | / | 16µM*
O=C1OCc2cc(-c3ccccc3F)ccc21 | / | / | -11 | / | /
COc1cccc(/C=C/C(=O)NCc2ccc(S(N)(=O)=O)cc2)c1 | 10µM* | -9% | 25 | -5% | 5%
CSc1ncccc1C(=O)NCC1Cc2cc(-c3cnccn3)ccc2O1 (stereo not drawn) | / | -2% | / | 7% | -8%
COc1ccc(N2CCN(Cc3nc4ccsc4c(=O)[nH]3)CC2)cc1 | -4% | / | 3 | / | -9%
CC1CCCN(CCCNC(=O)c2cc3c(s2)-c2ccccc2OC3)C1 (stereo not drawn) | 11µM* | ? | -67* | ? | -6%
CCOc1ccc(NC(=O)Cn2c(=O)n(CCCCCC(=O)NCc3ccccc3)c(=O)c3sccc32)cc1 | / | -8% | -12 | -9% | -24%
COc1ccc(CNC(=O)c2cnn(-c3ncc4c(n3)-c3ccccc3CC4)c2C)cc1OC | / | -25% | / | -11% | 34%
CC(=O)c1ccccc1NC(C(=O)Nc1c(C)cccc1C)C1CCCC1 (stereo not drawn) | / | / | -5 | / | /
Cc1cccc(S(=O)(=O)c2c(N)n(/N=C/c3ccco3)c3nc4ccccc4nc23)c1 | 2.5µM* | / | -28 | / | 20%
CC(=O)N1c2ccc(S(=O)(=O)N3CCCCCC3)cc2CC1C(=O)NC(C)C (stereo not drawn) | / | -5% | -85* | 6% | -10%
O=C(Nc1ccc(C(F)(F)F)cc1)c1cccn(Cc2ccc3c(c2)OC(F)(F)O3)c1=O | 10µM* | / | -98* | / | ?
CCCC1CC(C(=O)N[C@H](C(C)O)C2OC(SC)[C@@H](O)C(O)C2O)N(C)C1 (stereo partly drawn) | / | -7% | / | -5% | -4%
CC1(Cc2ccc3c(c2)OCO3)C(=O)Nc2ccc(-c3cccc(C(F)(F)F)c3)cc21 (stereo not drawn) | / | -16% | -8 | ? | -27%
Cc1cc(N2CCCCC2)nc2ccc(NC(=O)c3cccc(F)c3)cc12 | / | -13% | -80* | -13% | -10%
Cc1ccc([N+](=O)[O-])cc1S(=O)(=O)Nc1ccc(C(=O)N(C)C)cc1 | -5% | i | ? | -8% | 0%
CCc1nn(CCCC(=O)NCc2ccc(OC(C)C)cc2)c(=O)c2cc3occc3n12 | 8.9µM* | -13% | ? | ? | -32%
O=c1[nH]c2ccccc2nc1-c1ccccc1 | 11% | -8% | -25 | -6% | 7%
SMILES | HCV inhibitor | VACV mCherry inh | HCMV inh | VACV Venus inh | FMDV antiviral
COc1ccccc1N(C)S(=O)(=O)c1ccc(C(=O)Nc2ccc(C(N)=O)cc2)cc1 | ? | / | -5 | / | ?
CCCCOc1ccc(C(=O)Nc2ccc3c(c2)N(C(C)=O)CCC3)cc1 | / | i | ? | -15% | 3.2µM*
CCOC(=O)C1=C[C@@H](C(C)(C)C)N(S(=O)(=O)c2ccc(C)cc2)[C@H]1c1ccccc1 | / | i | ? | -6% | ?
O=C(NCc1ccccn1)c1ccc(Cl)c(S(=O)(=O)N2CCCCCC2)c1 | 11µM* | ? | 22 | -22% | 0%
COc1cccc(CN(C)C[C@@H]2OCc3ccccc3-c3c(n(C)c4ccccc34)C(=O)N([C@@H](C)CO)C[C@H]2C)c1 | / | ? | -105* | ? | ?
COC(=O)C1=C(C(=O)OC)C(C(=O)OC)N2C=CC=CC2=C1C(=O)OC (stereo not drawn) | / | 20% | -28 | 7% | -16%
Cc1ccccc1NC(=O)C1CCN(S(=O)(=O)c2cccs2)CC1 | -10% | -11% | -32 | -6% | -15%
CC(C)(C)C1CCc2onc(C(=O)Nc3sc4c(c3C#N)CCCC4)c2C1 (stereo not drawn) | / | -1% | 4 | -20% | ?
Fc1ccccc1-c1csc(=Nc2cccnc2)n1CCCn1ccnc1 | 22µM* | -10% | -90* | -21% | ?
COc1cc(OC)cc(-c2cc3nc(C)c(CCC(=O)O)c(C)n3n2)c1 | 11% | 9% | -79* | -10% | 1.4µM*
O=C(c1ccccc1)c1nn(-c2ccccc2)c(=O)cc1-c1ccccc1 | / | -3% | / | 0% | -24%
N/C(=N\OC(=O)c1ccc([N+](=O)[O-])cc1Cl)c1ccccn1 | ? | 2.8µM* | -72* | ? | 16µM*
CCOc1ccc(N(C)S(=O)(=O)c2ccc3[nH]cc(C(=O)NCCCOC)c(=O)c3c2)cc1 | -13% | / | -36 | / | 0%
COc1ccc(S(=O)(=O)N2CCC(C(=O)N[C@@H](C)C(=O)NCc3ccco3)CC2)cc1 | / | i | -28 | -14% | -13%
O=C(Cn1ncc2c1-c1ccccc1OC2)N1CCN(c2ccccc2F)CC1 | / | -2% | -10 | -7% | ?
COc1ccc(O)c(/C=N/NC(=O)c2ccc(OCc3cccc(Br)c3)cc2)c1 | 2.8µM* | / | -97* | / | -21%
COc1ccc(CNc2nc3ccccc3n2CCN2CCCCC2)cc1 | -20% | -3% | -7 | 0% | -6%
O=C(Oc1ccccc1)N1CCC2(CC1)CCN(c1ccccc1)CC2 | / | / | / | / | -7%
CCc1ccc(N2CC(C(=O)OCC(=O)NNC(=O)c3ccccc3)CC2=O)cc1 (stereo not drawn) | -2% | -5% | -24 | -5% | -3%
COc1ccc(-c2cc3c(=O)n(CC(=O)Nc4cccc(Cl)c4)nc(C)n3n2)cc1 | 8% | / | -19 | / | ?
COc1ccc(CN2CCC(C(=O)Nc3ccc(Oc4cccnc4)cc3)CC2)cc1 | ? | ? | -75* | -19% | ?
Cc1ccc(CNC(=O)c2ccc3c(c2)N(Cc2cccc(C)c2)C(=O)CS3)cc1 | / | -10% | -13 | -3% | 0%
